Laboratory results taken from PubChem BioAssay (Tox21).
Where “and” joins values, the source holds several entries; their conditions need not be identical. Equal values may be shown once. Results filed as inconclusive are left out. Calls of active or inactive are those of the source. Unless noted, calls come from the whole dose curve; as a rule, active = well fitted curve in the direction sought with a large enough effect in the repeat runs; inconclusive = weak or mixed curves; inactive = no such curve, though single readings can be large; an effect the other way counts as inactive or inconclusive.

Legend:
[1] = qHTS assay to identify small molecule antagonists of the estrogen related receptor (ERR) signaling pathway from Tox21 library - cell viability counter screen (AID 1224834); note: nearly all actives have a fitted effect of over 30% in size
Summary of the method: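 Viability readout (CellTiter-Fluor fluorescence, 30 min at 37 C) multiplexed with the ERR assay; cells treated 17.5 h at 37 C with compounds delivered in DMSO.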

[2] = molecular target: Luciferin 4-monooxygenase (Photinus pyralis) (UniProt P08659); experiment: qHTS assay to identify small molecule inhibitors of firefly luciferase (AID 1224835); note: nearly all actives have a fitted effect of over 25% in size
Sequence of Luciferin 4-monooxygenase (Photinus pyralis) (P08659 whole entry, looked up): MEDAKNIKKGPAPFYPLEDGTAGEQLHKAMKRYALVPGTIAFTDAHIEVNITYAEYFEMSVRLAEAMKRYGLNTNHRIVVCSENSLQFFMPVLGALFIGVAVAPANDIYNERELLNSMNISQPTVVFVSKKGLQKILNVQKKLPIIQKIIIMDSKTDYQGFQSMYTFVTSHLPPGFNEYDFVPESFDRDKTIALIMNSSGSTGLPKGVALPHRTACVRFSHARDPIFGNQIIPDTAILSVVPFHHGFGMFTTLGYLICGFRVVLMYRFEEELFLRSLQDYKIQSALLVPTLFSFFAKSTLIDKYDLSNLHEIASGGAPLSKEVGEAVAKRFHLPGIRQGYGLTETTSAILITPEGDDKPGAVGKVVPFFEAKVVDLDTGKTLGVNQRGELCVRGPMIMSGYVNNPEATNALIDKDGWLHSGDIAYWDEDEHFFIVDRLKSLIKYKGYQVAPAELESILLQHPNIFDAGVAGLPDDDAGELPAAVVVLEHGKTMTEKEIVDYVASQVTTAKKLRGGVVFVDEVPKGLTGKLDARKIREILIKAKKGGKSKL
Summary of the method: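 Biochemical qHTS: compounds run as interplate titrations against purified firefly enzyme, with D-luciferin and ATP each at its KM concentration. Light output recorded by CCD imaging.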

[3] = qHTS assay to identify small molecule agonists of the constitutive androstane receptor (CAR) signaling pathway - cell viability counter screen (AID 1224836); note: nearly all actives have a fitted effect of over 45% in size
Summary of the method: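 HepG2 cells stably carrying hCAR and a CYP2B6-2.2kb reporter were plated 4 h, then given compounds at 15 concentrations plus PK11195 (final 0.75 uM). After 23 h at 37 C, viability was read by CellTiter-Fluor fluorescence.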

[4] = qHTS assay to identify small molecule antagonists of the constitutive androstane receptor (CAR) signaling pathway - cell viability counter screen (AID 1224837); note: nearly all actives have a fitted effect of over 45% in size
Summary of the method: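 Fluorescence from CellTiter-Fluor served as the viability signal. Human hepatoma HepG2 cells stably bearing hCAR and CYP2B6-2.2kb received compound plus CITCO (50 nM final) for 23 hr.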

[5] = molecular target: Nuclear receptor subfamily 1 group I member 3 (Homo sapiens) (UniProt Q14994); experiment: qHTS assay to identify small molecule antagonists of the constitutive androstane receptor (CAR) signaling pathway (AID 1224838); note: nearly all actives have a fitted effect of over 40% in size
Sequence of Nuclear receptor subfamily 1 group I member 3 (Homo sapiens) (Q14994 whole entry, looked up): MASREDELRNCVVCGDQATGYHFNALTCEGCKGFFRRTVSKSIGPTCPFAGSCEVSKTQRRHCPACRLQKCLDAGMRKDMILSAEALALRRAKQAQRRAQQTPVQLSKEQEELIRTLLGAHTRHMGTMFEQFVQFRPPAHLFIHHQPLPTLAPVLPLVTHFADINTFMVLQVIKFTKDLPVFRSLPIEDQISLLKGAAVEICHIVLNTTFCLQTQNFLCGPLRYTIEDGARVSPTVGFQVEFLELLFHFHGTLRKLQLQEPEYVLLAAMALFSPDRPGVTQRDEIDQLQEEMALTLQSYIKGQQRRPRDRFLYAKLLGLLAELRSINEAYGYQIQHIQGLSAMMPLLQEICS
Summary of the method: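 Quantitative HTS in double-stable HepG2-CYP2B6-hCAR cells. After 4 h plating, cells get compound (15 concentrations) and CITCO at 50 nM final, incubate 24 h at 37 C, then ONE-Glo luminescence is read.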

[6] = molecular target: Nuclear receptor subfamily 1 group I member 3 (Homo sapiens) (UniProt Q14994); experiment: qHTS assay to identify small molecule agonists of the constitutive androstane receptor (CAR) signaling pathway (AID 1224839);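 note: HepG2 cells stably carrying human CAR and a CYP2B6 luciferase reporter; nearly all actives have a fitted effect of over 15% in size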
Summary of the method: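 HepG2 cells stably expressing hCAR and a CYP2B6-2.2kb luciferase reporter were treated with compounds at 15 concentrations plus 0.75 uM PK11195 (final) for 24 h at 37 C; luminescence was read after ONE-Glo addition.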

[7] = qHTS assay to identify small molecule antagonists of the estrogen related receptor signaling pathway with the pleiotropic PPARgamma coactivator (PGC) from Tox21 10K library - cell viability counter screen (AID 1224840; active = well fitted cell-killing curve with a large enough effect in the repeat runs, not every such curve was filed as active; note: nearly all actives have a fitted effect of over 40% in size)
Summary of the method: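 Compounds in DMSO, alongside positive and negative controls, were pinned onto PGC/ERR cells (2,000 per well). Exposure lasted 17.5 hours at 37 C, followed by a 30-minute CellTiter-Fluor incubation and fluorescence reading.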

[8] = qHTS assay to identify small molecule antagonists of the estrogen related receptor signaling pathway with the pleiotropic PPARgamma coactivator (PGC) from Tox21 10K library (AID 1224841; call rule not given here; note: actives are mostly falling curves and most rising ones were filed inactive; nearly all actives have a fitted effect of over 50% in size)
Summary of the method: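 Compound exposure ran 18 hours at 37 C in PGC/ERR cells (2,000/well) that had first rested 6 hours in a 37 C/5% CO2 incubator. Luciferase activity was then detected with One-Glo after a 30-minute room-temperature step.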

[9] = molecular target: Thyrotropin receptor (Homo sapiens) (UniProt P16473); experiment: qHTS assay to identify small molecule agonists of the thyroid stimulating hormone receptor (TSHR) signaling pathway (AID 1224843; calls by dose curve; note: nearly all actives have a fitted effect of over 45% in size)
Sequence of Thyrotropin receptor (Homo sapiens) (P16473 whole entry, looked up): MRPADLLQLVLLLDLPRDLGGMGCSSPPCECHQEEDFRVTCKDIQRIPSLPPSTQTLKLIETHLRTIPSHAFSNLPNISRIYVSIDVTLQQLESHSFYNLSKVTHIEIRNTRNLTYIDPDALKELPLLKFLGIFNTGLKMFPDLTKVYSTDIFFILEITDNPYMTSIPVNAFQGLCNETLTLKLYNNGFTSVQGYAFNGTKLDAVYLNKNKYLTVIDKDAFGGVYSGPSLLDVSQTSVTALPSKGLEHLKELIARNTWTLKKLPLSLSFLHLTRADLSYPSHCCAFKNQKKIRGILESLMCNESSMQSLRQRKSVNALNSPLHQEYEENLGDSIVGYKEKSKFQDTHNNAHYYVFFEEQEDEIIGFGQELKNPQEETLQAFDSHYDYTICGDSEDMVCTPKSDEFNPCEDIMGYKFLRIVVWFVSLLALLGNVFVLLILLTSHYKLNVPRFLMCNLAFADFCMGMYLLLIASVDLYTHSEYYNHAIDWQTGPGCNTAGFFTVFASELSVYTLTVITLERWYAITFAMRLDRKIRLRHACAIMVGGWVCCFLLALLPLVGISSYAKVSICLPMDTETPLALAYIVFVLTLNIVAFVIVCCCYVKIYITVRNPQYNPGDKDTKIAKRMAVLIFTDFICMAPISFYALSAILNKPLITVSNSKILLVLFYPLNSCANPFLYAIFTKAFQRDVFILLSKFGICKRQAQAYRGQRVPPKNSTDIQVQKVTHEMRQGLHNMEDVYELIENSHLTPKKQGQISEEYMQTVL
Summary of the method: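 TSHR-HEK293 cells in agonist mode, 30 min room-temperature step, then cAMP measured by competitive HTRF (cAMP-d2 with anti-cAMP cryptate) after 1 h at room temperature. Tested at 15 concentrations in triplicate.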

[10] = qHTS assay to identify small molecule agonists of the hypoxia (HIF-1) signaling pathway - cell viability counter screen (AID 1224844; calls by dose curve; note: nearly all actives have a fitted effect of over 50% in size)
Summary of the method: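 Luminescent ATP content (CellTiter-Glo, 30 min, room temperature) served as the viability measure in HRE-bla ME-180 cells exposed to compounds for 17 hrs in low-serum medium (0.5% dialyzed FBS).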

[11] = qHTS assay to identify small molecule agonists of H2AX (AID 1224845; active = well fitted activation curve with a large enough effect in the signal ratio in the repeat runs, not every such curve was filed as active; the % refers to the signal ratio)
Summary of the method: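 Wild-type CHO-K1 cells, plated overnight, exposed 3hr at 37C to 15 concentrations (0.76% DMSO final). Lysed, then HTRF anti-pH2AX (S139) cryptate and anti-H2AX-d2 antibodies, 24 hr room temperature; 665/620 nm emission read.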

[12] = qHTS assay to identify small molecule agonists of the hypoxia (HIF-1) signaling pathway (AID 1224846; active = well fitted activation curve with a large enough effect in the signal ratio in the repeat runs, not every such curve was filed as active; the % refers to the signal ratio)
Summary of the method: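 Measured by blue/green FRET after loading CCF4-AM: beta-lactamase expressed from a hypoxia response element in ME-180 cells. Test agents were delivered in DMSO and left 17 hrs; cells had been plated 5 hrs earlier in low-serum (0.5% dialyzed FBS) medium.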

[13] = qHTS assay to identify small molecule agonists of H2AX - cell viability counter screen (AID 1224847; calls by dose curve; note: top concentration of the series differs between compounds; nearly all actives have a fitted effect of over 30% in size)
Summary of the method: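 Wild-type CHO-K1 cells (10% FBS medium) were plated overnight at 37C, exposed to compounds at 15 concentrations for 3 hr at 37C (0.76% DMSO final), and viability was read as CellTiter-Glo luminescence after 30 min at room temperature.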

[14] = qHTS assay to identify small molecule antagonists of the estrogen related receptor (ERR) signaling pathway from Tox21 library (AID 1224848); note: nearly all actives have a fitted effect of over 50% in size
Summary of the method: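 ERR reporter cell line (from NTP) seeded 2,000 cells/well, rested 6 h at 37 C/5% CO2, then pin-dosed with compounds in DMSO. After 18 h at 37 C, ONE-Glo added; luminescence read after 30 min at room temperature.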

[15] = qHTS assay to identify small molecule agonists of the estrogen related receptor (ERR) signaling pathway from Tox21 library (AID 1224849; calls by dose curve; note: nearly all actives have a fitted effect of over 15% in size); conditions: ERR reporter cell line, ONE-Glo luciferase, 18 h
Summary of the method: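 We plated ERR reporter cells, waited 6 h, added compounds in DMSO by pin tool and incubated them 18 h at 37 C. ONE-Glo was then added and luminescence read after 30 min.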

[16] = qHTS RealTime-Glo MT Cell Viability Assay in HepG2 cells - 24 hour (AID 1224867); note: nearly all actives have a fitted effect of over 50% in size
Summary of the method: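 Viability was tracked continuously by NanoLuc luminescence from prosubstrate reduced by living HepG2 cells, at successive time points over 40 h of compound exposure. Cells with reagent were preincubated 5 h at 37 °C before compound addition.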

[17] = qHTS RealTime-Glo MT Cell Viability Assay in HEK293 cells - 32 hour (AID 1224868)
Summary of the method: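 Viability tracked continuously by luminescence as live cells reduce a prosubstrate for NanoLuc; HEK293 cells preincubated 5 h, compound-treated at 37 C, and read at 0, 8, 16, 24, 32 and 40 h.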

[18] = A CellTox Green Cytotoxicity Assay to monitor cytotoxicity in HEK293 cells - 0 hour (AID 1224869); note: nearly all actives have a fitted effect of over 50% in size
Summary of the method: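 Each value comes from one timepoint of a single continuous run in which HEK293 cells with CellTox Green were exposed to compound for up to 40 h at 37 C, dye fluorescence rising with cell death.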

[19] = qHTS RealTime-Glo MT Cell Viability Assay in HepG2 cells - 40 hour (AID 1224870); note: nearly all actives have a fitted effect of over 50% in size
Summary of the method: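 HepG2 cells (600/well) mixed with RealTime-Glo MT reagent, settled 5 h at 37 C/5% CO2 before compound addition. Nonlytic NanoLuc luminescence from viable-cell prosubstrate reduction read repeatedly during 40 h treatment at 37 C.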

[20] = qHTS assay to identify small molecule agonists of the estrogen related receptor signaling pathway with the pleiotropic PPARgamma coactivator (PGC) (AID 1224823)
Summary of the method: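 Steps: plate PGC/ERR cells at 2,000 cells/well; incubate 6 h, 37 C/5% CO2; pin-transfer compounds (DMSO); incubate 18 h, 37 C; add One-Glo; 30 min RT; read luminescence.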
% is set by controls: 0 for no effect and ±100 for the full control effect.

CN(C)C=O
inactive: Potency [1] | Potency [2] | Potency [3] | Potency [4] | Potency [5] | Potency [6] | Potency [7] | Potency [8] | Potency [9] | Potency [10] | Potency [11] | outcome [12] | Potency [13] | Potency [14] | activity change, positive = activation ([15]; at 92.4 µM (top of the series)) 7.34% and 6.88% | outcome [16] | Potency [17] | Potency [18] | outcome [19]

OCCCc1ccccc1
inactive: Potency [1] | Potency [2] | Potency [3] | Potency [4] | Potency [5] | Potency [6] | Potency [7] | Potency [8] | Potency [9] | Potency [10] | Potency [11] | outcome [12] | Potency [13] | Potency [14] | activity change, positive = activation ([15]; at 42.5 µM (top of the series)) -1.08% | activity change, positive = activation ([15]; at 92.4 µM (top of the series)) 4.65% | outcome [16] | Potency [17] | Potency [18] | outcome [19]

C=C(C)OC(C)=O
inactive: Potency [1] | Potency [2] | Potency [3] | Potency [4] | Potency [5] | Potency [6] | Potency [7] | Potency [8] | Potency [9] | Potency [10] | Potency [11] | outcome [12] | Potency [13] | Potency [14] | activity change, positive = activation ([15]; at 92.4 µM (top of the series)) 4.28% and 3.36% | outcome [16] | Potency [17] | Potency [18] | outcome [19]

O=C(O)CN(CC(=O)O)CC(=O)O
inactive: Potency [1] | Potency [2] | Potency [3] | Potency [4] | Potency [5] | Potency [6] | Potency [7] | Potency [8] | Potency [9] | Potency [10] | Potency [11] | outcome [12] | Potency [13] | Potency [14] | activity change, positive = activation ([15]; at 92.4 µM (top of the series)) 0.123% and 2.89% | outcome [16] | Potency [17] | Potency [18] | outcome [19]

COC(=O)c1ccc(C=O)cc1
inactive: Potency [1] | Potency [2] | Potency [3] | Potency [4] | Potency [5] | Potency [6] | Potency [7] | Potency [8] | Potency [10] | Potency [11] | outcome [12] | Potency [13] | Potency [14] | activity change, positive = activation ([15]; at 92.4 µM (top of the series)) -0.881% | outcome [16] | Potency [17] | Potency [18] | outcome [19]

CCOC(=O)C(C)(C)Oc1ccc(Cl)cc1
inactive: outcome [20] | Potency [1] | Potency [2] | Potency [3] | Potency [4] | Potency [7] | Potency [8] | Potency [9] | Potency [10] | Potency [11] | Potency [13] | Potency [14] | activity change, positive = activation ([15]; at 42.5 µM (top of the series)) 1.46% | activity change, positive = activation ([15]; at 92.4 µM (top of the series)) 1.63% and -0.349% | outcome [16] | Potency [17] | Potency [18] | outcome [19]

C/C=C/c1ccc(O)c(OC)c1
inactive: Potency [1] | Potency [2] | Potency [3] | Potency [4] | Potency [5] | Potency [6] | Potency [7] | Potency [9] | Potency [10] | Potency [11] | outcome [12] | Potency [13] | outcome [16] | Potency [17] | Potency [18] | outcome [19]
